According to the supplement of paper PMC13380429:
Unmarked numbers belong to inactive results.

Tested on: Vero E6 infected with SARS-CoV-2
Assay: inhibition of SARS-CoV-2 cytopathic effect; higher = more antiviral protection, active = above 15
Settings: 48 h

| SMILES | inhibition of SARS-CoV-2 cytopathic effect (1 nM) [%] | inhibition of SARS-CoV-2 cytopathic effect (8.33 nM) [%] | inhibition of SARS-CoV-2 cytopathic effect (100 nM) [%] | inhibition of SARS-CoV-2 cytopathic effect (833.33 nM) [%] | inhibition of SARS-CoV-2 cytopathic effect (10000 nM) |
| --- | --- | --- | --- | --- | --- |
| OCC(O)CN1CCN(c2ccccc2)CC1 (stereo not given) [dropropizine] | -2.5 | -2.56 | -2.71 | -2.45 | -3% |
| FC(F)(F)c1ccc(/C=C/c2nc(COc3ccc(CCCCn4ccnn4)cc3)co2)cc1 [mubritinib] | 2.13 | 1.62 | 2.58 | 3.2 | 1.47% |
| CC(=O)NCC(=O)N1[C@@H]2CC[C@H]1c1ccc(Nc3ncc(C(F)(F)F)c(NC4CCC4)n3)cc12 | -2.51 | -1.15 | -2.99 | -4.63 | -15.4% |
| CCCN1CCO[C@@H]2c3cc(O)ccc3OC[C@H]21 | -1.91 | -3.42 | 2.39 | -0.35 | -2.98% |
| CCN(CC)CCOc1ccccc1C(=O)CCc1ccccc1 [etafenone] | 1.2 | 0.17 | -0.61 | 0.23 | -3.07% |
| CCCCCS(=O)(=O)CCCCCCCCCCn1c(-c2ccc(O)cc2)c(C)c2cc(O)ccc21 | 1.18 | -2.92 | -0.42 | -1.6 | -5.93% |
| CN=C(N)NCCC[C@H](N)C(=O)O [L-monomethylarginine] | -0.78 | -1.38 | 0.7 | 1.39 | -1.85% |
| NC(=O)Nc1sc(-c2ccc(F)cc2)cc1C(N)=O | 1.14 | -0.06 | -0.35 | -3.05 | -0.22% |
| O=c1n(CC2CO2)c(=O)n(CC2CO2)c(=O)n1CC1CO1 (stereo not given) [teroxirone] | -1.74 | -0.65 | 0.11 | 0.34 | 9.05% |
| C#C[C@]1(O)CC[C@H]2[C@@H]3CCC4=CC(=O)CC[C@@H]4[C@H]3CC[C@@]21CC [norgestrel] | -2 | -0.115 | 2.25 | -0.065 | 0.025% |
| COc1ccc(Cl)cc1NC(=O)Nc1cc(C)nc2ccccc12 | 1.48 | -2.11 | -0.41 | 1.18 | -17.7% |
| O=C(NCCN1CCCCC1)c1ccc(I)cc1 [N-[2-(piperidinylamino)ethyl]-4-iodobenzamide] | 0.64 | 2 | -0.15 | -2.57 | -1.77% |
| C/C=C(/C(=C/C)c1ccc(O)cc1)c1ccc(O)cc1 [dienestrol] | 2 | -0.9 | -0.85 | 0.84 | 1.6% |
| COC1CCN(c2cccc(-c3cc(NC(C)=O)nc(-n4nc(C)cc4C)n3)n2)CC1 | 0.48 | 2.72 | 2.53 | 1.74 | -0.2% |
| c1ccc2sc(SN3CCOCC3)nc2c1 [N-oxydiethylenebenzothiazole-2-sulfenamide] | -2.53 | -1.68 | -1.37 | 0.03 | -1.24% |
| Cc1nc(C)c(Cl)c(O)c1Cl [clopidol] | -2.81 | -1.24 | 1.07 | 0.96 | 1.78% |
| C[C@H]1CO[C@@H]2Cn3cc(C(=O)NCc4ccc(F)cc4F)c(=O)c(O)c3C(=O)N12 | 0 | 1.03 | 1.79 | 1.33 | -0.84% |
| O=C(O)c1cn(-c2ccc(F)cc2)c2cc(N3CCNCC3)c(F)cc2c1=O [sarafloxacin] | -2.73 | -5.26 | -3.5 | -5.86 | -4.93% |

| SMILES | inhibition of SARS-CoV-2 cytopathic effect (1 nM) [%] | inhibition of SARS-CoV-2 cytopathic effect (8.33 nM) [%] | inhibition of SARS-CoV-2 cytopathic effect (100 nM) [%] | inhibition of SARS-CoV-2 cytopathic effect (833.33 nM) [%] | inhibition of SARS-CoV-2 cytopathic effect (10000 nM) |
| --- | --- | --- | --- | --- | --- |
| C#C[C@]1(O)CC[C@H]2[C@@H]3CCC4=CC(=O)CC[C@@H]4[C@H]3CC[C@@]21C [Norethindrone (Norethisterone)] | -1.49 | -0.9 | -1.69 | 1.37 | 2.33% |
| COc1cc2c3cc1Oc1cc(ccc1O)C[C@@H]1c4c(cc(OC)c(O)c4Oc4ccc(cc4)C[C@@H]3N(C)CC2)CC[N+]1(C)C [tubocurarine] | -3.23 | -3.95 | -2.68 | 0.38 | 1.45% |
| C[C@@H]1COC(Nc2ccc3ncnc(Nc4ccc(OCc5nccs5)c(Cl)c4)c3c2)=N1 | 2.68 | 1.86 | -0.65 | -3.55 | -4.19% |
| O=[N+]([O-])c1cn2c(n1)OC[C@@H](OCc1ccc(OC(F)(F)F)cc1)C2 [pretomanid] | 0.26 | 0.54 | -0.43 | -0.88 | 0.65% |
| c1ccc(C(O[C@@H]2CCCN(CCc3ccc4c(c3)OCO4)C2)c2ccccc2)cc1 [zamifenacin] | 0.36 | 3.7 | 0.93 | -1.42 | -1.64% |
| COc1cc(NS(C)(=O)=O)ccc1Nc1c2ccccc2nc2ccccc12 [amsacrine] | -2.31 | 1.72 | -0.21 | -6.01 | -5.76% |
| O=C(O)CSCC(=O)NC1CCSC1=O (stereo not given) [erdosteine] | 1.03 | 2.17 | 1.67 | -2.61 | 1.6% |
| CC(C)(O)c1coc(S(=O)(=O)NC(=O)Nc2c3c(cc4c2CCC4)CCC3)c1 | -0.7 | -2.3 | -3.97 | 0.34 | -0.6% |
| CC(=O)O[C@H]1C[C@@H]2CC[C@@H]3[C@H](CC[C@@]4(C)[C@H]3C[C@H]([N+]3(C)CCCCC3)[C@@H]4OC(C)=O)[C@@]2(C)C[C@@H]1[N+]1(C)CCCCC1 [pancuronium] | -2.97 | -1.22 | -0.15 | -0.93 | -1.28% |
| C#C[C@]1(O)CC[C@H]2[C@@H]3CCc4cc(OC)ccc4[C@H]3CC[C@@]21C [mestranol] | 0.06 | 0.82 | 0.83 | 0.76 | -0.67% |
| CC(C)n1cnc2c(NCCc3ccc(O)cc3)nc(-c3csc4ccccc34)nc21 [stemregenin-1] | 1.26 | 0.69 | 1.35 | -0.07 | 18.1% (active) |
| Cc1cccc(Oc2nc3c(C)cccn3c(=O)c2/C=C(\C#N)c2nc3ccccc3s2)c1 | -0.1 | 1.16 | 0.8 | 3.43 | 0.62% |
| C=C[C@@](C)(/C=C/c1ccc(O)cc1)CCC=C(C)C [bakuchiol] | 1.64 | 2.39 | 0.23 | 0.59 | 0.79% |
| C[C@H](C[C@H](N)C(=O)O)C(=O)O | -1.19 | -0.93 | -1.73 | -0.6 | -0.35% |
| CN1CC[C@H](c2c(O)cc(O)c3c(=O)cc(-c4ccccc4Cl)oc23)[C@H](O)C1 [alvocidib] | 2.38 | 1.53 | 7.55 | -19.4 | -9.43% |
| Clc1ccc(C(c2ccccc2Cl)C(Cl)Cl)cc1 (stereo not given) [mitotane] | -2.51 | -1.75 | -2.14 | -2.16 | 0.99% |
| CC(C)OC(=O)[C@H](C)N[P@](=O)(CO[C@H](C)Cn1cnc2c(N)ncnc21)Oc1ccccc1 [tenofovir-alafenamide] | -2.51 | -1.55 | -0.12 | -2.51 | 3.48% |
| CCc1cn([C@H]2C[C@H](O)[C@@H](CO)O2)c(=O)[nH]c1=O [edoxudine] | 2.72 | 2.12 | 0.77 | 1.82 | -0.51% |
